A selection: hits, their analogues and other compounds. The true share with any hit is near 12%.
L3MBTL1 block – qHTS Assay for the Inhibitors of L3MBTL1; 230,000 compounds, 0.66% hits; Lethal(3)malignant brain tumor-like protein 1 (Homo sapiens), Q9Y468; AlphaScreen L3MBTL1–H3K9me1 peptide binding; Potency, µM (doses to about 57.1 µM), for the others: at the highest dose activity, negative = inhibition, usual class: inhibitors; note: % is set by controls: 0 for no effect and ±100 for the full control effect; nearly all actives have a fitted effect of over 60% in size
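L3MBTL1 50 nM + b-AHA-H3(1-15)K9me1 75 nM, 30 min RT; compound added, 30 min RT; streptavidin donor/Ni-chelate acceptor beads 10 ug/mL each final, 30 min RT dark; AlphaScreen read.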
Sfp PPTase inh – qHTS Assay for Inhibitors of Bacillus subtilis Sfp phosphopantetheinyl transferase (PPTase). 4'-phosphopantetheinyl transferase ffp (Bacillus subtilis), Q9F4F7. Biochemical Sfp PPTase activity, qHTS. Potency, µM, inactives show largest response in the series, negative = inhibition, most hits filed as inhibitors. 310,000 compounds, 3.5% hits;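 note: the enzyme is Sfp with the accession as filed and its product quenches rhodamine fluorescence; 0% = enzyme reaction without inhibitor and -100% = no enzyme wells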
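Compounds were incubated with enzyme (final 15 nM) for 15 min at room temperature before substrate addition started the reaction. Fluorescence at 525 nm excitation, 598 nm emission was recorded immediately and after 30 minutes.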
BAZ2B block – qHTS Assay for Inhibitors of BAZ2B | Bromodomain adjacent to zinc finger domain protein 2B (Homo sapiens), Q9UIF8 | AID 504333, 2011 | AlphaScreen BAZ2B-H3K14Ac peptide displacement | 360,000 compounds, 4.4% hits | Potency, µM (series often up to 114 µM), for inactives: at the highest dose activity change, negative = inhibition, hits mostly inhibitors; note: % is set by controls: 0 for no effect and ±100 for the full control effect; nearly all actives have a fitted effect of over 60% in size
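In this displacement format the biotinylated H3(5-23) peptide acetylated at Lys14 serves as ligand at 50 nM, with BAZ2B at 50 nM in PBS pH 7.4 containing 0.01% Tween-20. Donor and acceptor beads are 10 ug/mL final.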
HP1b chromo inh – HTS for Inhibitors of HP1-beta Chromodomain Interactions with Methylated Histone Tails. 390,000 compounds, 0.56% hits. AlphaScreen HP1-beta / biotin-H3K9me3 peptide binding. Chromobox protein homolog 1 (Homo sapiens), P83916. Potency, µM (highest dose often 114 µM), without a hit: at the highest dose activity change, negative = inhibition, usual class: inhibitors; note: nearly all actives have a fitted effect of over 70% in size
Target sequence (P83916 whole entry, looked up): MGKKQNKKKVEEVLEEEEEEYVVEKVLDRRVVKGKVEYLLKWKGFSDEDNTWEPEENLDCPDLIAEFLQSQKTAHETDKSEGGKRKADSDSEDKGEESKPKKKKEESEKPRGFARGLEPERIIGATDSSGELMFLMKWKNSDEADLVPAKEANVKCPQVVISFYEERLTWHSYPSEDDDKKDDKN
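HP1-beta protein (50 nM final) preincubated 30 min at room temperature with biotinylated H3(1-18)K9me3 peptide (50 nM) in PBS pH 7.4, 0.01% Tween-20, then compound added for 30 min. AlphaScreen streptavidin donor/nickel chelate acceptor beads (10 ug/mL final), 30 min dark, luminescence read.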
JMJD2A Tudor – qHTS Assay for Inhibitors of JMJD2A-Tudor Domain. Lysine-specific demethylase 4A (Homo sapiens), O75164. AlphaScreen JMJD2A-Tudor / H3K4me3 peptide binding. Potency, µM (top dose mostly 114 µM), for the others: at the highest dose activity change, negative = inhibition, actives largely listed as inhibitors. 390,000 compounds, 4.4% hits. AID 504339, 2011; note: % is set by controls: 0 for no effect and ±100 for the full control effect; nearly all actives have a fitted effect of over 50% in size
G9a block – qHTS Assay for Inhibitors of Histone Lysine Methyltransferase G9a; Histone-lysine N-methyltransferase EHMT2 (Homo sapiens), Q96KQ7; G9a H3K9 monomethylation, AlphaScreen, 2 h; Potency, µM (doses to about 102 µM), without a hit: at the top dose activity, negative = inhibition, hits mostly inhibitors; 350,000 compounds, 8.8% hits; AID 504332, 2011; note: % is set by controls: 0 for no effect and ±100 for the full control effect; nearly all actives have a fitted effect of over 75% in size
Target sequence (Q96KQ7 913-1193 limits assumed): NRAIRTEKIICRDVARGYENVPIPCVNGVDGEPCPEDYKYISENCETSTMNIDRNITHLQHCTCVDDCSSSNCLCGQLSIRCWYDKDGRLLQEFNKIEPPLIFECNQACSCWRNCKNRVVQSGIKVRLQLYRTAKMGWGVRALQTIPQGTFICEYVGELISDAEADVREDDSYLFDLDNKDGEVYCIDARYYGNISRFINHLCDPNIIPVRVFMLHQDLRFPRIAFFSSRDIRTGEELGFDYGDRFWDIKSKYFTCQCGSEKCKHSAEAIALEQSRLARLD
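Signal arises when biotinylated H3K9 peptide, once monomethylated, bridges streptavidin donor and antibody-captured acceptor beads. Enzyme at 20 nM was preincubated 15 min with test compounds; peptide 500 nM and SAM 20 uM then reacted for 2 h.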
* hit, by the source's call; ? = inconclusive; . = not tested or not shown; ! = not confirmed by another sample; [ ] = another dose, or the depositor's remark. Calls come from the whole dose curve; as a rule, active = well fitted curve in the direction sought with a large enough effect; inconclusive = small, poorly fitted or top-dose-only effect, or another doubt; inactive = no such curve, though single readings can be large; an effect the other way counts as inactive or inconclusive. Potency is the fitted concentration of half-maximal effect.

SMILES	L3MBTL1 block	Sfp PPTase inh	BAZ2B block	HP1b chromo inh	JMJD2A Tudor	G9a block
COCCn1c(=S)[nH]c2ncccc2c1=O	3%	-21%	-23%	16%	14µM*	?
Cc1c(NC(=O)c2ccc(Cl)cc2)cc(C(C)C)c(O)c1S(=O)(=O)c1ccc(Cl)cc1	.	.	-9%	10%	-15%	-2%[59 µM]
O=C(c1ccco1)N1CCN(c2ccc(Cl)cc2)CC1	4%	8%	-3%	4%	-22%	18%[12.7 µM]
CCOC(=O)c1ccc(Nc2nc3ccc(C(=O)c4ccccc4)cc3n3c(C)nnc23)cc1	.	.	13%	24%	-14%	5%[59 µM]
CC1=C(C(=O)OCC(C)C)C(c2cc3c(cc2Br)OCO3)NC(=O)N1C (stereo unspecified)	3%	-16%	0%	10%	-14%	?
Cc1ccccc1CSc1nccn1-c1ccccc1	?	-26%	35µM*	?	?	.
S=c1[nH]nc(-c2ccccc2)n1/N=C/c1cccs1	0%	-28%	-38%	-10%	18µM*	0.56µM*
Cc1cccc(OCCC(=O)OCC(=O)Nc2c(C)nn(-c3ccccc3)c2C)c1	4%	.	-3%	27%	-7%	35µM*
CC(=O)N1c2ccccc2C(=O)C1N1CCN(c2cccc(Cl)c2)CC1 (stereo unspecified)	.	.	-25%	23%	-20%	-11%[59 µM]
COc1ccccc1N1CCN(CCCCN2C(=O)c3ccccc3C2=O)CC1	.	17%	.	20%	-21%	74%[12.7 µM]
COc1ccc(C(=O)NCC(c2ccc3c(c2)OCO3)N2CCN(c3ccc(F)cc3)CC2)cc1 (stereo unspecified)	.	.	-37%	-7%[57 µM]	?	-26%[59 µM]
CS(=O)(=O)NCC(c1ccco1)N1CCN(c2ccccc2)CC1 (stereo unspecified)	.	.	-7%	2%	-18%	3%[59 µM]
C#CCOCCOCCOCCNc1nc(N2CCN(C(=O)[C@H]([C@@H](C)CC)n3cc([C@@H](N)CC(C)C)nn3)CC2)nc(N2CCN(C(=O)[C@H](Cc3cc4ccccc4[nH]3)n3cc([C@@H](N)Cc4ccc(O)cc4)nn3)CC2)n1	-18%	?	50µM*	-29%	56µM*	4%[12.7 µM]
O=C(c1ccc(F)cc1)[C@@H]1[C@@H](C(=O)c2ccccc2)[C@@]2(C(=O)Nc3ccccc32)[C@H]2c3ccccc3C=CN12	-15%	2%	?	.	.	7.1µM*
CC1CCCN(C(=O)c2sc3cc([N+](=O)[O-])ccc3c2Cl)C1 (stereo unspecified)	-11%	-20%	50µM*	?	?	40%[0.501 µM]
N[C@@H](CS(=O)O)C(=O)O	.	56µM*	.	.	.	21µM*!
Cc1ccc(C(=O)NC(=S)Nc2ccc(N3CCOCC3)cc2)c(C)c1	-14%	-8%	22µM*	?	?	.
CCC(C)NC(=S)Nc1ccc(F)cc1 (stereo unspecified)	.	-2%	3%	41%	11%	50µM*
CCOC(=O)C1CCN(Cc2cc(=O)n3c(-c4ccccc4)csc3n2)CC1	.	9%	-4%	26%	-7%	-6%
COc1cc(C(CC(=O)Nc2ccc(C)c(F)c2)N2Cc3ccccc3C2=O)cc(OC)c1OC (stereo unspecified)	.	.	-5%	4%	-14%	-7%[59 µM]
Cc1ccc(S(=O)(=O)N(CC(=O)O)Cc2ccco2)cc1	.	6%	56µM*	-10%	89µM*	32µM*
Cc1ccc2c(CC(=O)Nc3c(C(=O)Nc4cccc(Cl)c4)oc4ccccc34)coc2c1C	.	.	-1%	29%	1%	-26%[59 µM]
Cn1c(/C=N/NC(=O)c2ccccc2)nc2ccccc21	3%	-29%	-22%	19%	89µM*	?
Cc1csc(N2CCN(c3cc4nc(-c5ccncc5)[nH]c4cc3Cl)CC2)n1	-5%	79µM*	?	25%	79µM*	7.9µM*

Compound activity (PubChem BioAssay)
